# Measured values reported in the supplement of paper PMC7765376.
# Where a name gives a salt, the structure may show the parent alone. In all, about 1,500 compounds were measured (“Excess HSA synergy score (sum over dose matrix of excess over highest single agent)”: median about 43, lowest 2% from about -900 on). The entries come from a sample that favours the lowest values as a whole.
# Tested on: PEO-1
# Test: Excess HSA synergy score (sum over dose matrix of excess over highest single agent) (score (summed % response)); higher = less synergy / more antagonism (negative = synergy)
# Conditions: 72 h, read-out: viability/apoptosis luminescence (CellTiter-Glo or Caspase3-Glo / not stated per table)
# [1] = matrix design: 6x6, 5-fold dilutions (primary screen)
# [2] = matrix design: 10x10, 9-step dilutions (confirmatory)
SMILES,Excess HSA synergy score [1],Excess HSA synergy score [2]
Cc1cnc(-c2cc(N3CCN(C(=O)CCS(C)(=O)=O)CC3)ncc2Cl)c(C)c1 + CC[C@H](NC(=O)[C@H](C)NC)C(=O)N1C[C@@H](O)C[C@H]1Cc1c(-c2[nH]c3cc(F)ccc3c2C[C@@H]2C[C@H](O)CN2C(=O)[C@H](CC)NC(=O)[C@H](C)NC)[nH]c2cc(F)ccc12 [Birinapant],211,–
COc1ccc(-n2nc(C(N)=O)c3c2C(=O)N(c2ccc(N4CCCCC4=O)cc2)CC3)cc1 [Apixaban] + CC[C@H](NC(=O)[C@H](C)NC)C(=O)N1C[C@@H](O)C[C@H]1Cc1c(-c2[nH]c3cc(F)ccc3c2C[C@@H]2C[C@H](O)CN2C(=O)[C@H](CC)NC(=O)[C@H](C)NC)[nH]c2cc(F)ccc12 [Birinapant],-103,–
CCNC(=O)Nc1ccc2ncc(Nc3ccc(C)cc3)nc2n1 + CC[C@H](NC(=O)[C@H](C)NC)C(=O)N1C[C@@H](O)C[C@H]1Cc1c(-c2[nH]c3cc(F)ccc3c2C[C@@H]2C[C@H](O)CN2C(=O)[C@H](CC)NC(=O)[C@H](C)NC)[nH]c2cc(F)ccc12 [Birinapant],77.2,–
O=C(NNC(=O)c1ccc(CNS(=O)(=O)c2ccc(F)c(Cl)c2)cc1)c1ccccc1 + CC[C@H](NC(=O)[C@H](C)NC)C(=O)N1C[C@@H](O)C[C@H]1Cc1c(-c2[nH]c3cc(F)ccc3c2C[C@@H]2C[C@H](O)CN2C(=O)[C@H](CC)NC(=O)[C@H](C)NC)[nH]c2cc(F)ccc12 [Birinapant],144,–
Cc1ccc(NC(=O)c2cccc(C(C)(C)C#N)c2)cc1Nc1ccc2ncn(C)c(=O)c2c1 + CC[C@H](NC(=O)[C@H](C)NC)C(=O)N1C[C@@H](O)C[C@H]1Cc1c(-c2[nH]c3cc(F)ccc3c2C[C@@H]2C[C@H](O)CN2C(=O)[C@H](CC)NC(=O)[C@H](C)NC)[nH]c2cc(F)ccc12 [Birinapant],31.8,–
CC(C)(C)c1cc(C(C)(C)C)c(NC(=O)c2c[nH]c3ccccc3c2=O)cc1O [Ivacaftor] + CC[C@H](NC(=O)[C@H](C)NC)C(=O)N1C[C@@H](O)C[C@H]1Cc1c(-c2[nH]c3cc(F)ccc3c2C[C@@H]2C[C@H](O)CN2C(=O)[C@H](CC)NC(=O)[C@H](C)NC)[nH]c2cc(F)ccc12 [Birinapant],116,–
Cc1noc(-c2ccc(CSCCC(=O)O)cc2)c1NC(=O)OC(C)c1ccccc1Cl (stereo unspecified) + CC[C@H](NC(=O)[C@H](C)NC)C(=O)N1C[C@@H](O)C[C@H]1Cc1c(-c2[nH]c3cc(F)ccc3c2C[C@@H]2C[C@H](O)CN2C(=O)[C@H](CC)NC(=O)[C@H](C)NC)[nH]c2cc(F)ccc12 [Birinapant],351,–
COc1cc(C(=O)NC2CCN(C)CC2)ccc1Nc1ncc2c(n1)N(C1CCCC1)CCC(=O)N2C(C)C + CC[C@H](NC(=O)[C@H](C)NC)C(=O)N1C[C@@H](O)C[C@H]1Cc1c(-c2[nH]c3cc(F)ccc3c2C[C@@H]2C[C@H](O)CN2C(=O)[C@H](CC)NC(=O)[C@H](C)NC)[nH]c2cc(F)ccc12 [Birinapant],135,–
CO[C@H]1C(=O)[C@]2(C)[C@@H](OC)C[C@H]3OC[C@@]3(OC(C)=O)[C@H]2[C@H](OC(=O)c2ccccc2)[C@]2(O)C[C@H](OC(=O)[C@H](O)[C@@H](NC(=O)OC(C)(C)C)c3ccccc3)C(C)=C1C2(C)C [Cabazitaxel] + CC[C@H](NC(=O)[C@H](C)NC)C(=O)N1C[C@@H](O)C[C@H]1Cc1c(-c2[nH]c3cc(F)ccc3c2C[C@@H]2C[C@H](O)CN2C(=O)[C@H](CC)NC(=O)[C@H](C)NC)[nH]c2cc(F)ccc12 [Birinapant],-61.8,–
CC[C@@H]1C(=O)N(C)c2cnc(Nc3ccc(C(=O)N[C@H]4CC[C@H](N5CCN(CC6CC6)CC5)CC4)cc3OC)nc2N1C(C)C [Volasertib] + CC[C@H](NC(=O)[C@H](C)NC)C(=O)N1C[C@@H](O)C[C@H]1Cc1c(-c2[nH]c3cc(F)ccc3c2C[C@@H]2C[C@H](O)CN2C(=O)[C@H](CC)NC(=O)[C@H](C)NC)[nH]c2cc(F)ccc12 [Birinapant],22.4,-1030
O=C(O)c1ccccc1C(=O)Nc1ccc(-c2ccccc2)cc1 [Kartogenin] + CC[C@H](NC(=O)[C@H](C)NC)C(=O)N1C[C@@H](O)C[C@H]1Cc1c(-c2[nH]c3cc(F)ccc3c2C[C@@H]2C[C@H](O)CN2C(=O)[C@H](CC)NC(=O)[C@H](C)NC)[nH]c2cc(F)ccc12 [Birinapant],460,–
C=CC(=O)Nc1cc2c(Nc3ccc(F)c(Cl)c3)ncnc2cc1C#CC(C)(C)N1CCN(C)CC1 + CC[C@H](NC(=O)[C@H](C)NC)C(=O)N1C[C@@H](O)C[C@H]1Cc1c(-c2[nH]c3cc(F)ccc3c2C[C@@H]2C[C@H](O)CN2C(=O)[C@H](CC)NC(=O)[C@H](C)NC)[nH]c2cc(F)ccc12 [Birinapant],44.3,–
CC1(C)OC2=C(C(=O)c3ccccc3C2=O)[C@H](NCc2ccccc2)[C@@H]1O + CC[C@H](NC(=O)[C@H](C)NC)C(=O)N1C[C@@H](O)C[C@H]1Cc1c(-c2[nH]c3cc(F)ccc3c2C[C@@H]2C[C@H](O)CN2C(=O)[C@H](CC)NC(=O)[C@H](C)NC)[nH]c2cc(F)ccc12 [Birinapant],60.3,–
C[C@@H](Oc1cc(-c2cnn(C3CCNCC3)c2)cnc1N)c1c(Cl)ccc(F)c1Cl [Crizotinib] + CC[C@H](NC(=O)[C@H](C)NC)C(=O)N1C[C@@H](O)C[C@H]1Cc1c(-c2[nH]c3cc(F)ccc3c2C[C@@H]2C[C@H](O)CN2C(=O)[C@H](CC)NC(=O)[C@H](C)NC)[nH]c2cc(F)ccc12 [Birinapant],-219,–
O=C(CCN1CCN(C(=O)OCc2cc(Cl)cc(Cl)c2)CC1)c1ccc2[nH]c(=O)oc2c1 + CC[C@H](NC(=O)[C@H](C)NC)C(=O)N1C[C@@H](O)C[C@H]1Cc1c(-c2[nH]c3cc(F)ccc3c2C[C@@H]2C[C@H](O)CN2C(=O)[C@H](CC)NC(=O)[C@H](C)NC)[nH]c2cc(F)ccc12 [Birinapant],-22.5,–
CC[C@@H]1C(=O)N(C)c2cnc(Nc3ccc(C(=O)NC4CCN(C)CC4)cc3OC)nc2N1C1CCCC1 + CC[C@H](NC(=O)[C@H](C)NC)C(=O)N1C[C@@H](O)C[C@H]1Cc1c(-c2[nH]c3cc(F)ccc3c2C[C@@H]2C[C@H](O)CN2C(=O)[C@H](CC)NC(=O)[C@H](C)NC)[nH]c2cc(F)ccc12 [Birinapant],-84.2,–
COC(=O)Nc1ccc(-c2nc(N3CCOCC3)c3cnn(C4CCN(C(=O)OC)CC4)c3n2)cc1 + CC[C@H](NC(=O)[C@H](C)NC)C(=O)N1C[C@@H](O)C[C@H]1Cc1c(-c2[nH]c3cc(F)ccc3c2C[C@@H]2C[C@H](O)CN2C(=O)[C@H](CC)NC(=O)[C@H](C)NC)[nH]c2cc(F)ccc12 [Birinapant],-64.3,–
CCOc1cc(C(=O)Nc2ccc(Cl)c(-c3nc4ccccc4[nH]3)c2)cc(OCC)c1OCC + CC[C@H](NC(=O)[C@H](C)NC)C(=O)N1C[C@@H](O)C[C@H]1Cc1c(-c2[nH]c3cc(F)ccc3c2C[C@@H]2C[C@H](O)CN2C(=O)[C@H](CC)NC(=O)[C@H](C)NC)[nH]c2cc(F)ccc12 [Birinapant],142,–
Cc1nc(Nc2n[nH]c3c2CN(C(=O)N[C@H](CN(C)C)c2ccccc2)C3(C)C)c2sccc2n1 + CC[C@H](NC(=O)[C@H](C)NC)C(=O)N1C[C@@H](O)C[C@H]1Cc1c(-c2[nH]c3cc(F)ccc3c2C[C@@H]2C[C@H](O)CN2C(=O)[C@H](CC)NC(=O)[C@H](C)NC)[nH]c2cc(F)ccc12 [Birinapant],-399,-1930
CCOC(=O)N1CCN(/[N+]([O-])=N/Oc2ccc([N+](=O)[O-])cc2C#N)CC1 + CC[C@H](NC(=O)[C@H](C)NC)C(=O)N1C[C@@H](O)C[C@H]1Cc1c(-c2[nH]c3cc(F)ccc3c2C[C@@H]2C[C@H](O)CN2C(=O)[C@H](CC)NC(=O)[C@H](C)NC)[nH]c2cc(F)ccc12 [Birinapant],10.9,–
C=C(C)[C@@H]1CC[C@]2(C)CC[C@]3(C)[C@H](CC[C@@H]4[C@@]5(C)CC[C@H](O)C(C)(C)[C@@H]5CC[C@]43C)[C@@H]12 [Lupeol] + CC[C@H](NC(=O)[C@H](C)NC)C(=O)N1C[C@@H](O)C[C@H]1Cc1c(-c2[nH]c3cc(F)ccc3c2C[C@@H]2C[C@H](O)CN2C(=O)[C@H](CC)NC(=O)[C@H](C)NC)[nH]c2cc(F)ccc12 [Birinapant],-39.9,–
CN1CC2c3ccccc3Oc3ccc(Cl)cc3C2C1 (stereo unspecified) [Asenapine maleate] + CC[C@H](NC(=O)[C@H](C)NC)C(=O)N1C[C@@H](O)C[C@H]1Cc1c(-c2[nH]c3cc(F)ccc3c2C[C@@H]2C[C@H](O)CN2C(=O)[C@H](CC)NC(=O)[C@H](C)NC)[nH]c2cc(F)ccc12 [Birinapant],164,–
O=S(=O)(O)c1ccc2cc(N=Nc3cc(S(=O)(=O)O)c4cccnc4c3O)ccc2c1 + CC[C@H](NC(=O)[C@H](C)NC)C(=O)N1C[C@@H](O)C[C@H]1Cc1c(-c2[nH]c3cc(F)ccc3c2C[C@@H]2C[C@H](O)CN2C(=O)[C@H](CC)NC(=O)[C@H](C)NC)[nH]c2cc(F)ccc12 [Birinapant],130,–
O=C1NC(=O)[C@@H](c2cn3c4c(cccc24)CCC3)[C@@H]1c1c[nH]c2ccccc12 [Tivantinib] + CC[C@H](NC(=O)[C@H](C)NC)C(=O)N1C[C@@H](O)C[C@H]1Cc1c(-c2[nH]c3cc(F)ccc3c2C[C@@H]2C[C@H](O)CN2C(=O)[C@H](CC)NC(=O)[C@H](C)NC)[nH]c2cc(F)ccc12 [Birinapant],-96.6,–
